GoLoco inh red: inhibitors of human Gai1-RGS12 GoLoco interaction (red fluorophore). P63096. Gai1:RGS12 GoLoco peptide FP, rhodamine, 10 min. Potency, µM (doses to about 61.6 µM), for inactives: at the highest dose activity, negative = inhibition, hits mostly inhibitors. 0.44% of 230,000 active. AID 880; active = well fitted inhibition curve with a large enough effect, not every such curve was filed as active; inactive = no such curve, though single readings can be large or run the other way; note: potency is the fitted concentration of half-maximal effect; % is set by controls: 0 for no effect and ±100 for the full control effect; nearly all actives have a fitted effect of over 30% in size
Target sequence (P63096 whole entry, looked up): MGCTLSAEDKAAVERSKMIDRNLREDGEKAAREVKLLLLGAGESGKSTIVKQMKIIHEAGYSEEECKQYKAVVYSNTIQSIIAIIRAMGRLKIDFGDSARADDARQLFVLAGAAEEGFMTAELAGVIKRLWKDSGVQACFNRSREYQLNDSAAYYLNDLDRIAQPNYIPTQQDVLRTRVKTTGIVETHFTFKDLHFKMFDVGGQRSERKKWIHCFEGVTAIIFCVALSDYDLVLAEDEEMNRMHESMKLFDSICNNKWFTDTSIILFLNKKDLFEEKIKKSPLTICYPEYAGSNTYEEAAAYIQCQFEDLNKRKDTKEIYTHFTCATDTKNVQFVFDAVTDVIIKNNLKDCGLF
Coupling enz: inhibits coupling enzyme system, counter-screen for aldolase hits. coupling enzyme system counterscreen, AmpLite Red fluorescence. activity change, negative = inhibition, % at 58.2 µM, hits read low. 0.67% of 290,000 active. AID 2472; in the data active = activity change below about -30%; note: % is set by controls: 0 for no effect and ±100 for the full control effect
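Fluorescence at 525 nm excitation and 598 nm emission measured inhibition of the coupled detection system without aldolase. Compounds (at 57.5 uM final) were preincubated 10 min at room temperature with coupling enzyme reagent before a 20 min substrate/AmpLite Red step.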
HTT cytoprotect: Huntington cell model cytoprotection by ATP luminescence. PC12 HTT-Q103 induced, cytoprotection, ATP luminescence, 40 h. Potency, µM (top dose mostly 56.4 µM), without a hit: cytoprotection (ATP increase), usual class: activators. 0.14% of 230,000 active. AID 1471; note: potency is the fitted concentration of half-maximal effect; % of control where 0% means no effect; nearly all actives have a fitted effect of over 45% in size
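ATP quantification (ATPlite) reports survival of PC12 cells in which tebufenozide, 100 nM final, switches on Htt exon 1 with 103 glutamines linked to GFP; compounds are titrated.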
VDR inh: inhibitors of human vitamin D receptor; P11473; VDR-SRC2-3 peptide fluorescence polarization, 2 h; Potency, µM, inactives show max response, negative = inhibition, usual class: inhibitors; 0.93% of 400,000 active; note: potency is the fitted concentration of half-maximal effect; % is set by controls: 0 for no effect and ±100 for the full control effect
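Reagent solutions, kept cold and dark, are dispensed first; compounds are then pinned in at 23 nl, plates briefly spun, and incubated 2 h at ambient temperature. Inhibition of VDR–SRC2-3 peptide binding is read by fluorescence polarization.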
KDM4E inh: inhibitors of human JMJD2E histone demethylase; B2RXH2; JMJD2E catalytic domain, FDH-coupled NADH fluorescence (FDH is formaldehyde dehydrogenase); Potency, µM (top dose mostly 57.1 µM), for the others: at the highest dose activity change, negative = inhibition, usual class: inhibitors; 1.6% of 230,000 active; active = well fitted inhibition curve with a large enough effect, not every such curve was filed as active; inconclusive = small, poorly fitted or top-dose-only effect, or another doubt; inactive = no such curve, though single readings can be large or run the other way;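 note: potency is the fitted concentration of half-maximal effect; 0% = wells with enzyme and -100% = buffer wells without enzyme; nearly all actives have a fitted effect of over 50% in size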
Target sequence (B2RXH2 1-337 limits assumed): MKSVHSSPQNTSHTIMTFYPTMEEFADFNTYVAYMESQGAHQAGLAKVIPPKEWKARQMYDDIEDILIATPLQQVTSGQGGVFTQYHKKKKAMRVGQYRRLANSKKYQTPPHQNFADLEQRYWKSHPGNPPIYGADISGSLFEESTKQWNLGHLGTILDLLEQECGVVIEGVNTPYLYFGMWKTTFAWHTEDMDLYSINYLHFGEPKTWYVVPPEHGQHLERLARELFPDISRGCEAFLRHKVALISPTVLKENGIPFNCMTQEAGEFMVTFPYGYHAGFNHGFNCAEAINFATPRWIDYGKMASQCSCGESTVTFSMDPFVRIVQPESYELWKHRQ
HTT aggregate: mutant huntingtin aggregation inhibition. Potency, µM (doses to about 46.1 µM), without a hit: at the highest dose activity change, negative = inhibition, most hits filed as inhibitors. PC12 HttQ103-GFP aggregates, Acumen cytometry, 40 h. 1.1% of 220,000 active; note: potency is the fitted concentration of half-maximal effect; % is set by controls: 0 for no effect and ±100 for the full control effect; nearly all actives have a fitted effect of over 60% in size
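Aggregate formation scored by laser-scanning cytometer (488 excitation, 500–530 emission) in lysed PC12 cells expressing Q103-GFP after 100 nM tebufenozide induction; library tested in dose series, with ATPLite reagent added in the multiplex.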
Numbers without * were called inactive; ? = inconclusive; . = no result shown; ! = repeats disagree; [ ] = dose if it differs, or a comment. Shown are actives, neighbours in structure and some others; about 2.3% of the full set was active somewhere. Unless noted, calls come from the whole dose curve; as a rule, active = well fitted curve in the direction sought with a large enough effect; inconclusive = small, poorly fitted or top-dose-only effect, or another doubt; inactive = no such curve, though single readings can be large; an effect the other way counts as inactive or inconclusive.

SMILES | GoLoco inh red | Coupling enz | HTT cytoprotect | VDR inh | KDM4E inh | HTT aggregate
Cc1c(C)n(CC(O)CNc2ccccc2)c2ccccc12 (stereo unspecified) | 11% | -7 | 29%[10 µM] | -16% | 18µM* | 9%[9.22 µM]
COc1ccc(NC(=O)CN(c2cc(C)cc(C)c2)S(=O)(=O)c2c(C)n[nH]c2C)cc1 | 11% | 3 | 10% | 89µM* | 0% | 14%
Cc1nc2sccn2c1-c1csc(NCc2ccccc2)n1 | 16% | -4 | -79% | -12% | -19% | 7.1µM*
c1cn(-c2ncnc3ccc(-c4ccoc4)cc23)cn1 | 2% | 2 | 2.5µM* | 32µM* | . | .
CC1=NOC(=O)/C1=C/c1ccc(O)c(Cl)c1 | . | 1 | . | -19% | . | .
Cc1cc(O)c2c(c1)C(=O)c1cccc(O)c1C2=O | 4% | 1 | -13%[1.9 µM] | 14µM* | ? | -1%
COc1ccc(-c2nnc(SCC(=O)c3ccc(O)cc3O)o2)cc1 | . | 2 | . | -7% | . | .
C=C(C)n1c(=O)n(Cc2ccccc2C)c2ccccc21 | . | 8 | . | 2% | . | .
Nc1ccc(N2CCCCC2)c2nonc12 | 7% | -53* | 7%[10 µM] | 20µM* | -3% | 2%[9.22 µM]
COc1ccc(CN(Cc2ccccc2)C(=O)C2CC2)cc1COc1ccc(NC(C)=O)cc1 | . | . | . | 15% | . | .
COCC(=O)N(C)C[C@H]1N[C@@](C)(C(=O)OC)[C@H]2C(=O)N(Cc3ccccc3)C(=O)[C@@H]12 | . | . | . | -3% | . | .
CSc1nc(N)nc2c1ncn2CC(=O)NCC1CCCO1 (stereo unspecified) | . | . | . | -11% | . | .
COc1cc2c(cc1OC)[C@H](C)N(CC1C(=O)O[C@@H]3C[C@@]4(C)CCC[C@H](C)[C@@]45OC5[C@H]13)CC2 (stereo partly specified) | 1% | -1 | 8.9µM* | -20% | -16% | .
NC(=O)c1sc2nc3c(c(-c4ccco4)c2c1N)CCC3 | 1% | -25 | ? | -7% | -5% | 4.5µM*
CCCN1CNc2c(c(=O)[nH]c(=S)n2CCc2cc(Cl)cc(Cl)c2)C1 | . | . | . | -2% | . | .
C=CCOn1c(=O)c(-c2ccc(C)cc2)[n+]([O-])c2ccccc21 | . | 0 | . | -9% | . | .
CC(=O)c1c(C)oc2ccc(N(C(C)=O)S(=O)(=O)c3ccc(Br)cc3)cc12 | . | . | . | -1% | . | .
O=C(O)c1cccc(Nc2ccc([N+](=O)[O-])c3nonc23)c1 | . | -15 | . | 10% | . | .
Cc1nn(C)cc1C(=O)Nc1ccc2c(c1)OCCO2 | . | 0 | . | -7% | . | .
CC(=O)/C=C/n1c(=S)oc2ccccc21 | -2% | 1 | -96%[10 µM] | ? | 3% | 7.1µM*
O=C(CCNc1ccccc1)c1cccc([N+](=O)[O-])c1 | . | -2 | -6% | 89µM* | 6% | -3%
CC[C@H](NC(C)C)[C@H](O)c1ccc(O)c(O)c1 | 4%[21.6 µM] | -36* | -5%[40.3 µM] | 9% | 11µM* | 13%
Cc1ccc(O)c(/C=N/NC(=O)c2[nH]ncc2Br)c1 | 15% | 1 | -2%[10 µM] | 6% | 3.2µM* | ?
CCCc1ccc(O)c(N=Cc2cc(Br)cc(OCC)c2O)c1 | 168% | -5 | ? | 12% | 16µM* | -9%
Cn1cc([N+](=O)[O-])c(C(=O)NCc2ccccc2)n1 | -42% | -1 | -3%[10 µM] | -10% | -3% | -2%[9.22 µM]
SMILES | GoLoco inh red | Coupling enz | HTT cytoprotect | VDR inh | KDM4E inh | HTT aggregate
Cc1ccc(NC(=S)Nc2cccc3cnccc23)c(C)c1 | 3% | -36* | -26% | -2% | ? | -20%
CCc1ccc2[nH]c(=O)c(C(c3nnnn3CC3CCCO3)N3CCCc4ccccc43)cc2c1 (stereo unspecified) | 15% | -31* | -16% | -5% | ? | 21%
C=CCN(c1ccc(C(=O)Nc2ccc(NC(C)=O)cc2)cc1)S(C)(=O)=O | 0% | 1 | -18% | 35µM* | -2% | -2%
Cc1ccc(C(=O)N2C3=C(CCCC3)C(=O)NC23CCCCC3)cc1 | 0% | 0 | 8% | -24% | -4% | -2%
O=c1c(-c2ccc(O)cc2)coc2cc(O)cc(O)c12 | -4% | 8 | -81% | 6% | -1% | 2%
COc1ccc(OC)c(C2/C(=C(\O)c3ccc(OC)c(Cl)c3)C(=O)C(=O)N2CCN(C)C)c1 (stereo unspecified) | -8% | 4 | -36% | -1% | -25% | -11%
Cc1ccc(-n2ncc3c(N4CCN(C)CC4)ncnc32)cc1Cl | . | . | . | 20% | . | .
Cc1ccccc1NC(=O)Cn1cc(S(=O)(=O)N2CCCC2)c(S(=O)(=O)N2CCCC2)c1 | . | . | . | 2% | . | .
NS(=O)(=O)c1ccc(NC(=S)N2CCN(Cc3ccc(Cl)c(Cl)c3)CC2)cc1 | 4% | 1 | -40% | -2% | 11% | 22µM*
O=C(COC(=O)c1cccc(OC(F)F)c1)Nc1ncccn1 | . | . | . | -16% | . | .
COc1cccc(CN(C)C(=O)c2[nH]c(C)c(C(C)=O)c2C)c1OC | . | 0 | . | ? | . | .
CNCc1ccccc1Sc1cc(O)ccc1O | 4.5µM* | -30 | -5%[10 µM] | 35µM* | ? | 2%
O=C(NNc1ccccc1[N+](=O)[O-])Nc1ccccc1 | 10% | 1 | 20% | ? | -5% | -1%
Cc1ccc(NC(=O)Cn2nc(N3CCN(c4ccccc4)CC3)ccc2=O)cc1F | . | . | . | 6% | . | .
CC1(O)/C=C\C=C(\CO)C2CC(C)(C)C2(O)CC1 (stereo unspecified) | 2% | -1 | -25% | 3% | -4% | .
COc1ccc(C(=O)N2CCC[C@@]3(CCN(c4ccccc4)C3)C2)cc1 | 10% | -1 | 21% | 56µM* | . | .
O=C1/C(=C/c2ccncc2)SC(=S)N1Nc1ccccc1 | 277% | -5 | -14%[10 µM] | 50µM* | ? | 1%[9.22 µM]
CCOC(=O)c1sc(NC(=O)C2c3ccccc3Oc3ccccc32)c(C#N)c1C | . | . | . | 79µM* | . | .
CCN(CC)C(=O)c1cc2c(=O)n3cccc(C)c3nc2s1 | . | 1 | . | -9% | . | .
